Records with an inconclusive call do not appear. Values without a mark were called inactive. Activity calls are given as the source filed them. The call rests on the fitted dose curve; in most records, active means well fitted curve in the direction sought with a large enough effect; inconclusive means small, poorly fitted or top-dose-only effect, or another doubt; inactive means no such curve, though single readings can be large; an effect the other way counts as inactive or inconclusive.

A short description of assay [1]: Quantitative High-Throughput drug screen in 47 multiple myeloma cell lines against the NCATS MIPE library collection: Karpas620_DSMZ cell viability assay (AID 1918959). Further: nearly all actives have a fitted effect of over 30% in size. Further: potency means the concentration at half of the fitted maximal effect. Summed up:
(§1)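 We plated 500 myeloma cells per well, pinned in MIPE 4.0 compounds, and incubated for 48 hours at 37C. ATP was then quantified with CellTiter-Glo, with DMSO and media-only wells defining 100% and 0%.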

Assay [2] can be described thus: Quantitative High-Throughput drug screen in 47 multiple myeloma cell lines against the NCATS MIPE library collection: KMM1_JCRB cell viability assay (AID 1918960).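 Further: 100% = DMSO-treated cells and 0% = medium-only wells; nearly all actives have a fitted effect of over 30% in size.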 Put shortly:
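CellTiter-Glo luminescence after 48 h exposure gives viability, scaled between DMSO-only (100%) and media-only (0%) controls. Library compounds are pinned onto 500 myeloma cells per well, incubated at 37C with 5% CO2.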

Assay [3] is described as follows: Quantitative High-Throughput drug screen in 47 multiple myeloma cell lines against the NCATS MIPE library collection: JIM3_ECACC cell viability assay (AID 1918963; further: nearly all actives have a fitted effect of over 35% in size; further: potency means the concentration at half of the fitted maximal effect). Put shortly:
as §1

Assay [4] can be described thus: Quantitative High-Throughput drug screen in 47 multiple myeloma cell lines against the NCATS MIPE library collection: H1112_PLB cell viability assay (AID 1918967; further: nearly all actives have a fitted effect of over 30% in size; further: potency means the concentration at half of the fitted maximal effect). Put shortly: (§2)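 Primary qHTS used for cherry-picking: cells at 500/well, library compounds for 48 h (37C, 5% CO2), luminescent ATP assay.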
The nature of assay [5]: Quantitative High-Throughput drug screen in 47 multiple myeloma cell lines against the NCATS MIPE library collection: Karpas25_ECACC cell viability assay (AID 1918968; further: nearly all actives have a fitted effect of over 35% in size; further: potency means the concentration at half of the fitted maximal effect). Put shortly:
as §2

The nature of assay [6]: Quantitative High-Throughput drug screen in 47 multiple myeloma cell lines against the NCATS MIPE library collection: KMS12BM_JCRB cell viability assay (AID 1918971). Further: nearly all actives have a fitted effect of over 35% in size. Further: potency means the concentration at half of the fitted maximal effect. Put shortly: (§3)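 Luminescent ATP measurement with CellTiter-Glo gives viability, scaled between DMSO-only wells (100%) and media-only wells (0%). Cells, 500 per well, faced library compounds for 48 hours at 37C.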

Assay [7] can be described thus: Quantitative High-Throughput drug screen in 47 multiple myeloma cell lines against the NCATS MIPE library collection: NCIH929_DSMZ cell viability assay (AID 1918978). Further: nearly all actives have a fitted effect of over 35% in size. Further: potency means the concentration at half of the fitted maximal effect. Summed up: (§4)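 Cells were exposed to library compounds for 48 hours, after which ATP was measured by CellTiter-Glo. Signal was taken as median relative luminescence units.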
A short description of assay [8]: Quantitative High-Throughput drug screen in 47 multiple myeloma cell lines against the NCATS MIPE library collection: OCIMY1_PLB cell viability assay (AID 1918979). Further: nearly all actives have a fitted effect of over 35% in size. Summed up:
as §4

Assay [9] in a line: Quantitative High-Throughput drug screen in 47 multiple myeloma cell lines against the NCATS MIPE library collection: Karpas417_ECACC cell viability assay (AID 1918961). Further: potency means the concentration at half of the fitted maximal effect. The note with it: Karpas417 myeloma viability, CellTiter-Glo ATP luminescence, 48 h; viability (% of DMSO): at 45.8 µM (top of the series). Summed up:
(§5)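 Viability readout: CellTiter-Glo luminescence following 5 min room-temperature incubation with reagent. Prior exposure: 48 h, 37C, humidified 5% CO2, 500 cells per well.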

A short description of assay [10]: Quantitative High-Throughput drug screen in 47 multiple myeloma cell lines against the NCATS MIPE library collection: KHM11_PLB cell viability assay (AID 1918962). Further: nearly all actives have a fitted effect of over 35% in size. Further: potency means the concentration at half of the fitted maximal effect. Put shortly:
as §1

Assay [11] is described as follows: Quantitative High-Throughput drug screen in 47 multiple myeloma cell lines against the NCATS MIPE library collection: KMS27_JCRB cell viability assay (AID 1918970). Further: nearly all actives have a fitted effect of over 30% in size. Further: potency means the concentration at half of the fitted maximal effect. The settings on record: KMS27 myeloma cells, CellTiter-Glo ATP viability, 48 h; viability (% of DMSO): at 45.8 µM (top of the series). Summed up: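 CellTiter-Glo luminescence after 48 h drug exposure at 37 °C; 500 cells/well, 1536-well format, pin-tool compound addition; DMSO = 100%, media-only = 0% viability.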
In general terms: ATP-based viability assays read luminescence as a measure of living cells.

Assay [12] can be described thus: Quantitative High-Throughput drug screen in 47 multiple myeloma cell lines against the NCATS MIPE library collection: KMS12PE_JCRB cell viability assay (AID 1918972). Further: nearly all actives have a fitted effect of over 30% in size. Further: potency means the concentration at half of the fitted maximal effect. Summed up:
as §5

Assay [13] is described as follows: Quantitative High-Throughput drug screen in 47 multiple myeloma cell lines against the NCATS MIPE library collection: KMS20_JCRB cell viability assay (AID 1918973). Further: nearly all actives have a fitted effect of over 45% in size. Further: potency means the concentration at half of the fitted maximal effect. Summed up: as §2
Assay [14] can be described thus: Quantitative High-Throughput drug screen in 47 multiple myeloma cell lines against the NCATS MIPE library collection: MOLP8_DSMZ cell viability assay (AID 1918977). Further: nearly all actives have a fitted effect of over 45% in size. Further: potency means the concentration at half of the fitted maximal effect. Summed up: as §4
Assay [15] in a line: Quantitative High-Throughput drug screen in 47 multiple myeloma cell lines against the NCATS MIPE library collection: INA6_PLB cell viability assay (AID 1918965; further: nearly all actives have a fitted effect of over 55% in size; further: potency means the concentration at half of the fitted maximal effect). Put shortly:
as §5

Assay [16] in a line: Quantitative High-Throughput drug screen in 47 multiple myeloma cell lines against the NCATS MIPE library collection: KMS26_JCRB cell viability assay (AID 1918975). Further: nearly all actives have a fitted effect of over 45% in size. Further: potency means the concentration at half of the fitted maximal effect. Put shortly: as §3
Assay [17] in a line: Quantitative High-Throughput drug screen in 47 multiple myeloma cell lines against the NCATS MIPE library collection: MMM1_PLB cell viability assay (AID 1918976). Further: nearly all actives have a fitted effect of over 35% in size. Further: potency means the concentration at half of the fitted maximal effect. Put shortly: as §4
Assay [18] in a line: Quantitative High-Throughput drug screen in 47 multiple myeloma cell lines against the NCATS MIPE library collection: JIM1_ECACC cell viability assay (AID 1918964; further: potency means the concentration at half of the fitted maximal effect). Summed up:
as §2

The nature of assay [19]: Quantitative High-Throughput drug screen in 47 multiple myeloma cell lines against the NCATS MIPE library collection: JJN3_DSMZ cell viability assay (AID 1918966; further: nearly all actives have a fitted effect of over 50% in size; further: potency means the concentration at half of the fitted maximal effect). Summed up: as §2
Assay [20] can be described thus: Quantitative High-Throughput drug screen in 47 multiple myeloma cell lines against the NCATS MIPE library collection: KMS21BM_JCRB cell viability assay (AID 1918974). Further: potency means the concentration at half of the fitted maximal effect. The note with it: ATP luminescence, 48 h; viability: at 45.8 µM (top of the series). Put shortly:
as §2

For the compound `Cc1ccc(O)c(C(CCN(C(C)C)C(C)C)c2ccccc2)c1` (stereo not drawn), the Potency result in [1], in assay [2], in [3], in assay [4], in assay [5] and in assay [6] was “inactive” in each case. Also, the Potency entry in assay [7] and in [8] was “inactive” throughout.
Turning to `CCC[C@H]1C[C@H](C(=O)N[C@@H]([C@@H]2O[C@@H](SC)[C@@H](O)[C@@H](O)[C@@H]2O)[C@H](C)Cl)N(C)C1`, the Potency entry in assay [1], in assay [10], in assay [3], in assay [4], in assay [5] and in assay [11] was “inactive” in each case. The Potency entry in [12], in assay [13], in [14] and in [7] was “inactive” in each case. Moreover, the Potency in [9] was 0.0093 µM (active).
For the compound `CC[C@H]1OC(=O)[C@H](C)[C@@H](O[C@H]2C[C@@](C)(OC)[C@@H](O)[C@H](C)O2)[C@H](C)[C@@H](O[C@@H]2O[C@H](C)C[C@H](N(C)C)[C@@H]2O)[C@](C)(OC)C[C@@H](C)C(=O)[C@H](C)[C@@H](O)[C@]1(C)O`, the Potency result in assay [1], in assay [9], in assay [3], in assay [15], in [4] and in assay [5] was “inactive” throughout. For the same compound, the Potency entry in assay [11], in assay [12], in assay [16], in assay [17], in [7] and in assay [8] was “inactive” in each case.
In the case of `CN(N=O)C(=O)N[C@H]1C(O)OC(CO)[C@@H](O)[C@H]1O` (stereo partly drawn), the Potency entry in [1], in assay [2], in assay [3], in [4], in assay [5] and in assay [14] was “inactive” throughout. Further, the Potency entry in [7] is “inactive”.
Take `CC(C)(C)[C@H](NC(=O)c1ccc(N)c(Cl)c1)C(=O)N1CCC[C@@H]1C(=O)N[C@H](C#N)CC(=O)O`: the viability (% of DMSO) in assay [1] is 126% [at 3.51 µM]; in assay [2], 90.2% [at 3.51 µM]; in assay [16], 125% [at 3.51 µM]. The viability, percent of control in assay [3] was 130% [at 3.51 µM]. Further, the viability (commonly a read-out of living cells in per cent, often relative to untreated cells) is 116% [at 3.51 µM] in assay [4] and 103% [at 3.51 µM] in [8]. Further, the viability (% of control) in assay [14] is 110% [at 3.51 µM]. In addition, the viability, % of control in assay [7] was 122% [at 3.51 µM].
As to `COc1cc(C)c(C=CC(C)=CC=CC(C)=CC(=O)O)c(C)c1C`, the Potency in [1] is 7.43 µM (active); in [3] it was 0.166 µM (active); in assay [15], 5.26 µM (active). The Potency entry in assay [9], in assay [18], in assay [4], in assay [5], in assay [16] and in assay [7] was “inactive” throughout. Further, the Potency result in [8] was “inactive”.
As to `N#Cc1c(C2CCNCC2)cc(-c2c(O)cccc2OCC2CC2)nc1N`, the Potency in [1] was 9.35 µM (active); in assay [9], 2.64 µM (active); in assay [10], 11.8 µM (active); in assay [3] it was 18.7 µM (active); in [15] it was 16.6 µM (active); in assay [19] it was 18.7 µM (active). For the same compound, the Potency in assay [5] is 18.7 µM (active); in assay [11], 0.418 µM (active); in assay [6] it was 14.8 µM (active); in assay [20], 16.6 µM (active); in assay [16] it was 18.7 µM (active); in assay [17], 18.7 µM (active). Moreover, the Potency is 14.8 µM (active) in assay [14] and 20.9 µM (active) in assay [7].
Regarding `OC[C@H]1OC(O)C[C@@H](O)[C@H]1O` (stereo partly drawn), the Potency result in assay [1], in [9], in assay [3], in [4], in assay [17] and in [14] was “inactive” in each case. Besides, the Potency entry in [8] was “inactive”.
Take `C[C@@H]1[C@H](C)CC[C@]2(C(=O)O)CC[C@]3(C)C(=CC[C@@H]4[C@@]5(C)C[C@@H](O)[C@H](O)[C@@](C)(CO)[C@H]5CC[C@]43C)[C@@H]12`: the Potency entry in [1], in assay [2], in assay [3], in assay [4], in assay [11] and in [13] was “inactive” in each case. In addition, the Potency entry in [16], in assay [14], in assay [7] and in assay [8] was “inactive” in each case.
On to `C[C@H]1C[C@H]2[C@@H]3CCC4=CC(=O)C=C[C@]4(C)[C@@H]3C(=O)C[C@]2(C)[C@@]1(O)C(=O)CO`, for which the Potency entry in assay [1], in [9], in [10], in assay [3], in [19] and in assay [4] was “inactive” in each case. The Potency result in assay [11], in [6], in assay [12], in [14] and in assay [7] was “inactive” throughout.
Turning to `O=c1[nH]c(=O)n([C@H]2C[C@@H](O)[C@@H](CO)O2)cc1C=CBr`, the Potency result in assay [1], in [3], in assay [18], in assay [15], in assay [19] and in [4] was “inactive” in each case. Further, the Potency entry in assay [5], in assay [11], in [12], in [13] and in assay [14] was “inactive” each time. In addition, the viability (% of DMSO) in [9] was 90.1% (active).
Turning to `O=C(Nc1cc2cc[nH]c2cn1)c1ccccc1`, the Potency in assay [1] was 4.69 µM (active); in [9], 2.96 µM (active); in assay [10], 7.43 µM (active); in [3], 7.43 µM (active); in assay [15], 8.33 µM (active); in assay [4] it was 9.35 µM (active). Moreover, the Potency was 8.33 µM (active) in [5]; 13.2 µM (active) in [11]; 14.8 µM (active) in assay [6]; 8.33 µM (active) in [12]; 9.35 µM (active) in assay [13]; 11.8 µM (active) in [16]. The Potency in [14] was 3.72 µM (active); in [7], 8.33 µM (active).
For the compound `Nc1ccc(C(=O)Nc2cccc(-c3nc(N4CCOCC4)c4oc5ncccc5c4n3)c2)cn1`, the Potency in assay [1] is 6.62 µM (active); in [9] it was 0.526 µM (active); in assay [10] it was 7.43 µM (active); in assay [3], 4.18 µM (active); in assay [18], 5.26 µM (active); in [15], 3.32 µM (active). Moreover, the Potency was 5.26 µM (active) in assay [19]; 4.18 µM (active) in assay [4]; 2.35 µM (active) in assay [5]; 6.62 µM (active) in assay [11]; 23.5 µM (active) in assay [6]; 2.64 µM (active) in assay [12]. Further, the Potency in assay [16] was 2.35 µM (active); in [17], 16.6 µM (active); in assay [14], 20.9 µM (active); in assay [7] it was 2.64 µM (active).
As for `O=C(CN1C(=O)C2(CCCC2)NC[C@H]1c1cc(F)cc(F)c1)Nc1ccc2c(c1)C[C@@]1(C2)C(=O)Nc2ncccc21`, the Potency entry in assay [1], in assay [9], in assay [3], in [15], in [4] and in assay [5] was “inactive” throughout. Also, the Potency result in [6], in assay [16] and in assay [7] was “inactive” in each case. For the same compound, the Potency in [18] was 18.7 µM (active).
Consider `COC(=O)C=CC(=O)OC`, for which the Potency entry in assay [1] and in [6] was “inactive” each time. In addition, the Potency in assay [9] is 4.18 µM (active); in assay [10], 18.7 µM (active); in assay [15], 18.7 µM (active); in assay [5], 1.48 µM (active); in assay [13] it was 2.64 µM (active); in [7] it was 0.264 µM (active).

Source of the values: PubChem BioAssay (NCATS).
